Compound activity deposited in PubChem by several laboratories.
A selection: hits, their analogues and other compounds. The true share with any hit is near 2.4%.
APOBEC3G inh – inhibitors of human APOBEC3G DNA deaminase | Q9HC16 | recombinant A3G, ssDNA deamination FAM/TAMRA fluorescence | inhibition, % at 20 µM | 0.28% of 330,000 active | AID 493012;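 active means inhibition of at least 40% at 20 µM, with no more than 30% in the related APOBEC3A deaminase screen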;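 further: plate controls were DMSO wells with A3G for no effect and wells lacking A3G enzyme for full effect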
Target sequence (Q9HC16 whole entry, looked up): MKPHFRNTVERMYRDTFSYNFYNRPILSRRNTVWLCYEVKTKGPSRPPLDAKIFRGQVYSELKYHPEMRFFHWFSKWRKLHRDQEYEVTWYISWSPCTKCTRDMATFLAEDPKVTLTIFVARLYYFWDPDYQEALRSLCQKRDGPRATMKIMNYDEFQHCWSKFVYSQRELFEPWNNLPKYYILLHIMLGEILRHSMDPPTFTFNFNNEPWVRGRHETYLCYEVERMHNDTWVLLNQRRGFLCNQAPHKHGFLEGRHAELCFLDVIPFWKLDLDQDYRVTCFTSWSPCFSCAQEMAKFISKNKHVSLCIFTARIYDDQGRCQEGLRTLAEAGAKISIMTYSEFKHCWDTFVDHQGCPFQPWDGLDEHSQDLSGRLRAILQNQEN
A3A deaminase – blocks human APOBEC3A ssDNA deamination; 0.41% of 330,000 active; AID 493011; P31941; inhibition, % at 20 µM; recombinant A3A, FAM/TAMRA ssDNA deamination fluorescence;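 active means at least 40% inhibition at 20 µM here, with at most 30% in a related deaminase screen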;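 further: plate controls were A3A with DMSO for no effect and wells lacking A3A enzyme for full effect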
Target sequence (P31941 whole entry, looked up): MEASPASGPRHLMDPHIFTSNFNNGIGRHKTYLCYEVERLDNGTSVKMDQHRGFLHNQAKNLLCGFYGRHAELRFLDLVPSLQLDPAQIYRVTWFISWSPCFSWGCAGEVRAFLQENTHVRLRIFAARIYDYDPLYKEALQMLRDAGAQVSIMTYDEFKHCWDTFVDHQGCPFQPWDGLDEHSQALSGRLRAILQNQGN
CendR NRP1 mod – NRP-1/CendR interaction modulation. O14786. FAM-RPARPAR peptide binding to NRP-1, fluorescence polarization. inhibition, % at 25 µM. 0.85% of 360,000 active;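 active means inhibition or corrected inhibition above about 18%, plus a signal ratio from 0.5 to 1.5, limit read from the data, passing the limit was not always enough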
ADAM10 inh – inhibitors of human ADAM10; O14672; recombinant ADAM10, EDANS/DABCYL FRET peptide cleavage, 3 h; inhibition, % at 7 µM; 0.62% of 370,000 active;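 active means inhibition above a per-campaign cutoff equal to the mean of compounds falling between control-based bounds plus 3 SD, cut at about 20% in these data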;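 further: 0% = DMSO wells while the 100% control is not disclosed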
ADAM17 inh – ADAM17 inhibition, QFRET primary screen; 0.83% of 370,000 active; inhibition, % at 6.95 µM; recombinant ADAM17, EDANS/DABCYL FRET peptide cleavage; AID 720648;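 active means inhibition above the mean of compounds lying between control limits plus 3 SD, set per campaign, cut at about 8.5% in these data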;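 further: 0% = DMSO-only wells as the low control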
ADAM10 confirm – confirmation of inhibitors of human ADAM10; shares compounds with ADAM10 inh; ADAM10 QFRET peptide cleavage, EDANS fluorescence; inhibition, % at 6.95 µM; 1% of 2,100 active;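 active means inhibition above about 20% chosen separately for each screening run, limit read from the data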;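 further: 0% = DMSO wells and 100% = marimastat wells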
ADAM17 ctr – counter-screen for ADAM10 exosite inhibitors: inhibitors of human ADAM17; 0.5% of 2,100 active; AID 743214; ADAM17 QFRET peptide cleavage, EDANS fluorescence; shares compounds with ADAM10 inh; inhibition, % at 6.95 µM;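 active means mean triplicate inhibition above the solvent-only control wells' mean plus 3 SD, cut at about 12% in these data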;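 further: 0% = DMSO wells and 100% = marimastat wells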
* hit, by the source's call.

Results for Cc1[nH]nc(-c2ccc(O)cc2O)c1-c1ccc(Cl)cc1 ?
APOBEC3G inh: -4; A3A deaminase: -1; CendR NRP1 mod: 3; ADAM10 inh: 20*; ADAM17 inh: 7; ADAM10 confirm: 2; ADAM17 ctr: 0

How did O=[N+]([O-])c1ccc(CN2[C@H](COCc3ccccc3)C=CS2(=O)=O)cc1 do in these assays?
ADAM10 inh: -11; ADAM17 inh: -3

Results for COCCN1CCCc2nc(-c3ccc(Br)cc3)ccc21 ?
ADAM10 inh: -116; ADAM17 inh: -32

Results for CCOC(=O)C1(C)NC(c2cccs2)C2C(=O)N(c3ccc(C)cc3)C(=O)C21 (centres undefined) ?
APOBEC3G inh: -9; A3A deaminase: -1; CendR NRP1 mod: 8; ADAM10 inh: 0; ADAM17 inh: -1

Results for COc1ccccc1/C=C1\SC(=S)N(CCC(=O)Nc2cccc(O)c2)C1=O ?
APOBEC3G inh: -5; A3A deaminase: -1; CendR NRP1 mod: 22; ADAM10 inh: 23*; ADAM17 inh: 8; ADAM10 confirm: 2; ADAM17 ctr: 1

Results for O=C(NCc1ccco1)C1CCCN(S(=O)(=O)c2cccs2)C1 (centres undefined) ?
ADAM10 inh: 3; ADAM17 inh: 2

Results for O=C(Nc1ccc(Oc2ccc3ccccc3c2)cc1)c1ccco1 ?
APOBEC3G inh: 0; A3A deaminase: -1; CendR NRP1 mod: 0; ADAM10 inh: 23*; ADAM17 inh: 2; ADAM10 confirm: 9; ADAM17 ctr: 3

What do the screens show for `Cc1ccc(NC(=O)Cc2cccc(OC(F)F)c2)c(S(=O)(=O)N2CCOCC2)c1`?
ADAM10 inh: 9; ADAM17 inh: -2

What do the screens show for `O=C(/C=C/c1ccco1)NC(=S)Nc1ccccc1`?
APOBEC3G inh: 2; A3A deaminase: 5; CendR NRP1 mod: -19; ADAM10 inh: 23*; ADAM17 inh: 5; ADAM10 confirm: 3; ADAM17 ctr: 1

How did Cc1ccc(C(=O)COC(=O)c2cccc(NC(=O)c3ccc([N+](=O)[O-])cc3[N+](=O)[O-])c2)cc1 do in these assays?
APOBEC3G inh: -2; A3A deaminase: -2; CendR NRP1 mod: 4; ADAM10 inh: 25*; ADAM17 inh: 4; ADAM10 confirm: 6; ADAM17 ctr: 1

How did COc1ccc(CN[C@@H]2CC[C@@]34CCCN3C(=O)CCC[C@H]4C2)cc1OC do in these assays?
ADAM10 inh: -1; ADAM17 inh: -2

What do the screens show for `Cc1nc(-c2cccc(NS(=O)(=O)c3ccc4ccccc4c3)c2)cs1`?
APOBEC3G inh: -4; A3A deaminase: 0; CendR NRP1 mod: -2; ADAM10 inh: 26*; ADAM17 inh: 8; ADAM10 confirm: 8; ADAM17 ctr: 2

How did CCN(CC)S(=O)(=O)c1cccc(NC(=O)COc2ccc(F)cc2Br)c1 do in these assays?
APOBEC3G inh: -3; A3A deaminase: 5; CendR NRP1 mod: 0; ADAM10 inh: 21*; ADAM17 inh: 2; ADAM10 confirm: -1; ADAM17 ctr: 1

What do the screens show for `COC(=O)[C@]12C[C@H](CC(=O)N3CCN(C(=O)C4CC4)CC3)C(=O)N(Cc3ccco3)C1=C[C@H](C1CCCC1)O[C@@H]2C`?
ADAM10 inh: 0; ADAM17 inh: -5

How did COc1ccccc1OC(C)C(=O)Nc1nc(-c2ccc(S(=O)(=O)N3CCOCC3)cc2)cs1 (centres undefined) do in these assays?
APOBEC3G inh: -3; A3A deaminase: -5; CendR NRP1 mod: -4; ADAM10 inh: 21*; ADAM17 inh: 7; ADAM10 confirm: 9; ADAM17 ctr: 3

Results for COc1ccc(CCNc2oc(COc3ccccc3F)nc2C#N)cc1OC ?
APOBEC3G inh: -5; A3A deaminase: -2; CendR NRP1 mod: 0; ADAM10 inh: 10; ADAM17 inh: 2

What do the screens show for `S=C(Nc1ccc(Oc2ccccc2)cc1)N1CCN(c2ccccn2)CC1`?
APOBEC3G inh: -5; A3A deaminase: 0; CendR NRP1 mod: 1; ADAM10 inh: 22*; ADAM17 inh: 5; ADAM10 confirm: 2; ADAM17 ctr: -1

What do the screens show for `O=C(Nc1cccc(F)c1)Nc1cccc(Cl)c1`?
APOBEC3G inh: -1; A3A deaminase: -4; CendR NRP1 mod: -5; ADAM10 inh: 23*; ADAM17 inh: 4; ADAM10 confirm: 1; ADAM17 ctr: 0

Results for NNc1nc(-c2ccccc2)nc(-c2ccccc2)c1Br ?
APOBEC3G inh: -3; A3A deaminase: -2; CendR NRP1 mod: 0; ADAM10 inh: 21*; ADAM17 inh: 7; ADAM10 confirm: 3; ADAM17 ctr: 1

How did COc1ccc(-c2csc(NC(=O)CS(=O)(=O)c3ccccc3)n2)cc1 do in these assays?
APOBEC3G inh: -4; A3A deaminase: 6; CendR NRP1 mod: 2; ADAM10 inh: -4; ADAM17 inh: -3

What do the screens show for `CCCC1=Nc2cc(C(=O)NCCCOC(C)C)ccc2Sc2ccccc21`?
APOBEC3G inh: -4; A3A deaminase: -4; CendR NRP1 mod: 12; ADAM10 inh: 21*; ADAM17 inh: 8; ADAM10 confirm: 7; ADAM17 ctr: 2

Results for CCCCCn1nnnc1C1(C)CSCC(=O)N1Cc1ccco1 (centres undefined) ?
ADAM10 inh: 4; ADAM17 inh: -3

What do the screens show for `C[C@H](c1ccccc1)N1C[C@@H](COCc2ccccc2)Oc2cccc(Oc3ccc(F)cc3)c2S1(=O)=O`?
ADAM10 inh: 2; ADAM17 inh: 0

How did O=C(CSC1CS(=O)(=O)c2cc([N+](=O)[O-])ccc21)NNC(=O)c1ccc(Cl)cc1 (centres undefined) do in these assays?
APOBEC3G inh: -4; A3A deaminase: -1; CendR NRP1 mod: 0; ADAM10 inh: 0; ADAM17 inh: -1

Results for CC(C)CC(COCc1ccc(C(F)(F)F)cc1)N1CCN(C(=O)c2ccc(C(F)(F)F)cc2)CCC1=O (centres undefined) ?
APOBEC3G inh: -11; A3A deaminase: 0; CendR NRP1 mod: -4; ADAM10 inh: 27*; ADAM17 inh: 7; ADAM10 confirm: 0; ADAM17 ctr: 1

What do the screens show for `CC(C)C[C@H]1COc2cccc(N3CCCC3)c2S(=O)(=O)N1C`?
ADAM10 inh: -9; ADAM17 inh: -7

Results for C[C@H]1C2CC(OC(=O)Nc3ccccc3C(F)(F)F)C(C2)[C@H]2CCCCN21 (some centres undefined) ?
ADAM10 inh: -13; ADAM17 inh: -10
